Values joined by “and” are separate entries in the source; they are usually repeats but may differ in a detail not shown here. Identical values can stand only once. ± gives the standard deviation.
The compounds below were run on OVCAR-3-derived ovarian cancer stem-like cells (spheroids) (assay: cell growth relative to untreated control; higher = more growth (less inhibition)). Conditions: 2.29 µM; 96 h.
Summary of the method: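 OVCAR-3 spheroid-derived stem-like cells were trypsin-dissociated, seeded at 50,000 cells/mL in stem cell medium in ultra-low attachment 96-well plates and preincubated 24 h. Compounds were then added at 2.29 uM for 96 h at 37°C, 5% CO2, in 4 replicate wells. Viability was read as TOX8 resazurin fluorescence (ex 560/em 590 nm) after 4 h. Percent growth was calculated relative to untreated wells after blank subtraction and Grubbs outlier removal.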

SMILES | cell growth
COc1cc2cc(c1Cl)N(C)C(=O)C[C@H](OC(=O)[C@H](C)N(C)C(C)=O)[C@]1(C)O[C@H]1[C@H](C)[C@@H]1C[C@@](O)(NC(=O)O1)[C@H](OC)/C=C/C=C(\C)C2 | 22.5 ± 4.8%
C[C@]12CC[C@@H]3c4ccccc4CC[C@H]3[C@@H]1CC[C@@H]2O | 229 ± 23%
Cc1cn(C2CC(O)C(CO)O2)c(=O)[nH]c1=O (centres undefined) | 92.3 ± 10%
COc1ccc(/C=C2\N=C(c3ccccc3)OC2=O)c(OCc2ccccc2)c1 | 69.7 ± 24%
NC1=C(Br)C(=O)c2ncccc2C1=O | 15.3 ± 3.8%
O=C(O)c1ccc(Nc2c3ccccc3nc3ccccc23)cc1 | 98 ± 12%
OCc1ccc(-c2ccc(-c3ccc(CO)s3)o2)s1 | 92.2 ± 21%
N#CC(=C1C=CC(=NO)C=C1)c1ccc(Cl)cc1 | 91.1 ± 17%
O=S1(=O)OCCOS(=O)(=O)C1Cc1ccccc1 | 93.4 ± 15%
O=C1C=C(Nc2ccccc2C(=O)CC(=O)C(=O)Nc2ccc(Cl)c(Cl)c2)c2ccccc2C1=O | 79.6 ± 13%
NC(=O)NO | 107 ± 15%
Oc1ccc(-c2nc3ccccc3s2)cc1 | 94.8 ± 14%
COCCOC1=C(Cl)C(=O)c2c(O)ccc(O)c2C1=O | 114 ± 18%
COc1ccc2c(c1[N+](=O)[O-])CC[C@@H]1[C@@H]2CC[C@]2(C)C(=O)CC[C@@H]12 | 152 ± 33%
BrC(/C=N/Nc1nnc(-c2ccccc2)c(-c2ccccc2)n1)C(Br)c1ccccc1 (centres undefined) | 93.9 ± 17%
CC(=O)/C(=C\c1cccc([N+](=O)[O-])c1)C(=O)Nc1ccccc1C | 81.8 ± 22%
C/C(=N\NC(=S)N1CCC1)c1ccccn1 | 20.6 ± 4%
CCN(CC)CCCC(C)Nc1c2ccc(Cl)cc2nc2ccc(OC)cc12 (centres undefined) | 37.6 ± 6.1%
[Cl][Pt+2][Cl].[NH-]C1CCCCC1[NH-] (centres undefined) | 98.5 ± 28%
CC(C)(C)CC(C)(C)NCC(O)COc1ccc(C(C)(C)c2ccc(OCC(O)CNC(C)(C)CC(C)(C)C)cc2)cc1 (centres undefined) | 7.1 ± 2.1%

SMILES | cell growth
O=c1oc2cc(O)ccc2c2oc3cc(O)ccc3c12 | 124 ± 31%
Nc1ncnc2c1ncn2[C@@H]1O[C@H](CO)C[C@H]1O | 89.8 ± 18%
O=C(CC1(O)C(=O)Nc2c(Cl)cc(Cl)cc21)c1ccc([N+](=O)[O-])cc1 (centres undefined) | 101 ± 29%
Nc1ccc(S(=O)(=O)Nc2cnc3c(Cl)cccc3n2)cc1 | 100 ± 15%
Cc1c2ccncc2c(C)c2c1sc1ccccc12 | 120 ± 13%
O=C1c2cccc(O)c2C(=O)c2c(O)cccc21 | 68.8 ± 19%
CCCCCCCC/C=C\CCCCCCCC(=O)O | 124 ± 36%
Cc1cc(N)c2ccccc2[n+]1CCCCCCCCCC[n+]1c(C)cc(N)c2ccccc21 | 41.9 ± 7.2%
COc1cc(-c2cc(=O)c3c(OC)c(OC)c(OC)c(OC)c3o2)cc(OC)c1OC | 79 ± 21%
CC1(O)C=CC(=O)C=C1 | 116 ± 12%
COc1cc(OC)c(OC)cc1/C=C/c1ccnc2ccccc12 | 75.8 ± 10%
CC(C)=CCC(OC(=O)C=C(C)C)C1=CC(=O)c2c(O)ccc(O)c2C1=O (centres undefined) | 35 ± 16%
C=C(C)[C@@H]1CC[C@]2(C)CC[C@]3(C)[C@H](CC[C@@H]4[C@@]5(C)CC[C@H](O)C(C)(C)[C@@H]5CC[C@]43C)[C@@H]12 | 121 ± 19%
CN(C)C(=O)c1cccc(COc2ccc(N3C(N)=NC(N)=NC3(C)C)cc2Cl)c1 | 76 ± 15%
Cn1cnc([N+](=O)[O-])c1Sc1nnnn1-c1ccccc1 | 92.6 ± 24%
[Mo] | 97% and 106%
CC(C)=CCC1=C(O)c2ccccc2C(=O)C1=O | 109 ± 28%
Oc1cc(-n2cccn2)c(O)cc1-n1cccn1 | 103 ± 13%
Nc1nc(SCc2ccccc2Cl)c2[nH]cnc2n1 | 106 ± 13%
